# Laboratory results taken from PubChem BioAssay (NCATS).
# Inconclusive results are not listed. Where a call stands in place of a potency, no number is given. Calls of active or inactive are those of the source. Calls follow the shape of the dose curve; as a rule, active = well fitted curve in the direction sought with a large enough effect; inconclusive = small, poorly fitted or top-dose-only effect, or another doubt; inactive = no such curve, though single readings can be large; an effect the other way counts as inactive or inconclusive.
# System: not listed separately
# Assay: qHTS for Activators of Parkin Expression: LOPAC Validation Assay (FLuc Reporter) (AID 720573)
# Conditions: Cell line, PRKN promoter firefly luciferase reporter, vehicle wells = 0, positive control = 100%; series mostly up to 46.1 µM
# Procedure, shortened: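 FLuc luminescence read-out from a neuronal line expressing a Parkin-promoter-driven coincidence reporter. Cells treated 24 h at 37 C, 5% CO2 with compounds at 7 concentrations; signal increase normalized to DMSO and positive control.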
row,SMILES,outcome
1,C/C(O)=C(\C#N)C(=O)Nc1cc(Br)ccc1Br,inactive
2,N[C@@H](CCl)C(=O)O,inactive
3,c1ccc2c(c1)[I+]c1ccccc1-2,inactive
4,C[N+]1(C)CCOC(O)(c2ccc(-c3ccc(C4(O)C[N+](C)(C)CCO4)cc3)cc2)C1 (stereo not drawn),inactive
5,C[Se]C[C@H](N)C(=O)O,inactive
6,Cc1sc2ccccc2c1CC1=NCCN1,inactive
7,Oc1ccc2c3c1O[C@H]1c4oc5ccccc5c4C[C@@]4(O)C(C2)N(CC2CC2)CCC314 (stereo partly drawn),inactive
8,C[N+]1(C)CCN(c2ccccc2)CC1,inactive
9,OCc1cnc[nH]1,inactive
10,CCn1cnc2c(Nc3cccc(Cl)c3)nc(N[C@@H]3CCCC[C@@H]3N)nc21,inactive
11,CN(C(=O)Cc1ccc(Cl)c(Cl)c1)C(CN1CCCC1)c1cccc(OCC(=O)O)c1 (stereo not drawn),inactive
12,CCN1C[C@@]2(COC)C3[C@@H](OC)C4[C@@H]1C3([C@@H]1C[C@]3(O)[C@H](OC(=O)c5ccccc5)[C@@H]1[C@]4(OC(C)=O)[C@@H](O)[C@@H]3OC)[C@H](OC)C[C@H]2O,inactive
13,C=CCN1CC[C@]23c4c5ccc(O)c4O[C@H]2/C(=N/NC(=O)c2ccccc2)CC[C@@]3(O)[C@H]1C5,inactive
14,C[C@@H]1O[C@H](C[N+](C)(C)C)CS1,inactive
15,Nc1ccc(CCN2CCN(c3cccc(C(F)(F)F)c3)CC2)cc1,inactive
16,CN1CC[C@@]2(C)c3cc(O)ccc3N(C)C12 (stereo partly drawn),inactive
17,NC(N)=NOCC[C@H](N)C(=O)O,inactive

row,SMILES,outcome
1,COC(=O)N1CCN(C(=O)Cc2ccc(Cl)c(Cl)c2)C(CN2CCCC2)C1 (stereo not drawn),inactive
2,CC(C)[C@@]1(NC(=O)[C@@H]2C[C@@H]3c4cccc5[nH]cc(c45)C[C@H]3N(C)C2)O[C@@]2(O)[C@@H]3CCCN3C(=O)[C@H](Cc3ccccc3)N2C1=O,inactive
3,NC(C(=O)O)c1cc(=O)[nH]o1 (stereo not drawn),inactive
4,CO[C@H]1CC=C2CCN3CCC4=C(CC(=O)OC4)[C@]23C1,inactive
5,c1ccc2c(N3CCNCC3)cccc2c1,inactive
6,COc1ccc2[nH]c3c(c2c1)CCNC3,inactive
7,NC(=O)CI,inactive
8,Cc1[nH]c2ccc(O)cc2c1CCN,inactive
9,CNc1ccc2oc(C[C@H]3O[C@@]4(CC[C@H]3C)O[C@H]([C@H](C)C(=O)c3ccc[nH]3)[C@H](C)C[C@H]4C)nc2c1C(=O)O,inactive
10,CN1CCC(c2c[nH]c3ccc(O)cc23)CC1,inactive
11,C=CCN1CC[C@]23c4c5ccc(O)c4O[C@@H]2/C(=N/N=C2\CC[C@@]4(O)C6Cc7ccc(O)c8c7[C@@]4(CCN6CC=C)[C@@H]2O8)CC[C@@]3(O)C1C5,inactive
12,NC(CCCCCP(=O)(O)O)C(=O)O (stereo not drawn),inactive
13,NC(=O)COc1c(F)cc(SCCNS(=O)(=O)c2ccccc2)cc1F,inactive
14,C=CCN(C1=NCCN1)c1c(Cl)cccc1Cl,inactive
15,CC(=O)OCC1=C(C(=O)O)N2C(=O)[C@@H](NC(=O)CCC[C@@H](N)C(=O)O)[C@H]2SC1,inactive
16,CCCN(CCC)C1Cc2cc(OC)c(OC)cc2C1,inactive
17,CC(N)Cc1c[nH]c2ccc(O)cc12 (stereo not drawn),inactive

# Target: Hexokinase-4 (Homo sapiens) + Glucokinase regulatory protein (Homo sapiens) (UniProt P35557+Q14397)
# Sequence (P35557 whole entry, looked up): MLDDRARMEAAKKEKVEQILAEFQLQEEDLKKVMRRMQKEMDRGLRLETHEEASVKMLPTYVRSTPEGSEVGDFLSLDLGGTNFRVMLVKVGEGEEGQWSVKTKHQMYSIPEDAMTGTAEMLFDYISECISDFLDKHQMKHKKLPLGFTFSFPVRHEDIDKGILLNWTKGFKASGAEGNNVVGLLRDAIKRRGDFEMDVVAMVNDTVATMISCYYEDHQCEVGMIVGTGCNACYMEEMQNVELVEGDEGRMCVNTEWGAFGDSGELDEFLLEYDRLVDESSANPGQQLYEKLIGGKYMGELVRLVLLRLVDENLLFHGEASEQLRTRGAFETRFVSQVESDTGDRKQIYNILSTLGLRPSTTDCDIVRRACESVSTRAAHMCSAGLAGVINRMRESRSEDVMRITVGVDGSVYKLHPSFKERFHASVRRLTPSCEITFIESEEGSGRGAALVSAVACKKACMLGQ
# Sequence (Q14397 whole entry, looked up): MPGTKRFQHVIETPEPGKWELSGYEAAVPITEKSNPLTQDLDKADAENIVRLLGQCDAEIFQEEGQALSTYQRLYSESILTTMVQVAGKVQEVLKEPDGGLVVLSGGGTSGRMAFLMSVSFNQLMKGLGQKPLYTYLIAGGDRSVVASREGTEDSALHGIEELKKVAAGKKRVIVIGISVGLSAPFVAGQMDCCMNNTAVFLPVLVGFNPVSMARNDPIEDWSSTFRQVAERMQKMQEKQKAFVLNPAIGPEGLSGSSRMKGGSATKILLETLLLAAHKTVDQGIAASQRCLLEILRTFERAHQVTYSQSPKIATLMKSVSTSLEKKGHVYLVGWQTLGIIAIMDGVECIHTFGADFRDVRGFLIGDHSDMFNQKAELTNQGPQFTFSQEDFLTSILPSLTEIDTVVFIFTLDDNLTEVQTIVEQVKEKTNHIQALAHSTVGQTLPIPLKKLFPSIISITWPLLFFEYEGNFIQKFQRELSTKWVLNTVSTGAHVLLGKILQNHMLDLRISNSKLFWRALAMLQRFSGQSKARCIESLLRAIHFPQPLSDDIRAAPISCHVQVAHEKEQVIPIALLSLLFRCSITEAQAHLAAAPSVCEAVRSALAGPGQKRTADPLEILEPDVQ
# Assay: qHTS assay for inhibitors of recombinant human GCK-GKRP interaction: Diaphorase-coupled assay (AID 743205)
# Conditions: G6PDH/diaphorase resorufin fluorescence; series mostly up to 57.5 µM
# Procedure, shortened: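 Resorufin fluorescence (525/590 nm), read each minute over 30 min, reports GCK activity coupled via G6PDH and diaphorase. Reaction: 10 nM GST-GCK, 10 nM FLAG-GKRP, 5 mM glucose, 0.4 mM ATP, 0.15 mM NADP+, 0.1 mM resazurin.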
row,SMILES,Potency
1,C/C(O)=C(\C#N)C(=O)Nc1cc(Br)ccc1Br,inactive
2,N[C@@H](CCl)C(=O)O,inactive
3,c1ccc2c(c1)[I+]c1ccccc1-2,inactive
4,C[N+]1(C)CCOC(O)(c2ccc(-c3ccc(C4(O)C[N+](C)(C)CCO4)cc3)cc2)C1 (stereo not drawn),inactive
5,C[Se]C[C@H](N)C(=O)O,inactive
6,Cc1sc2ccccc2c1CC1=NCCN1,inactive
7,Oc1ccc2c3c1O[C@H]1c4oc5ccccc5c4C[C@@]4(O)C(C2)N(CC2CC2)CCC314 (stereo partly drawn),inactive
8,C[N+]1(C)CCN(c2ccccc2)CC1,inactive
9,OCc1cnc[nH]1,inactive
10,CCn1cnc2c(Nc3cccc(Cl)c3)nc(N[C@@H]3CCCC[C@@H]3N)nc21,inactive
11,CN(C(=O)Cc1ccc(Cl)c(Cl)c1)C(CN1CCCC1)c1cccc(OCC(=O)O)c1 (stereo not drawn),inactive
12,CCN1C[C@@]2(COC)C3[C@@H](OC)C4[C@@H]1C3([C@@H]1C[C@]3(O)[C@H](OC(=O)c5ccccc5)[C@@H]1[C@]4(OC(C)=O)[C@@H](O)[C@@H]3OC)[C@H](OC)C[C@H]2O,inactive
13,C=CCN1CC[C@]23c4c5ccc(O)c4O[C@H]2/C(=N/NC(=O)c2ccccc2)CC[C@@]3(O)[C@H]1C5,inactive
14,C[C@@H]1O[C@H](C[N+](C)(C)C)CS1,inactive
15,Nc1ccc(CCN2CCN(c3cccc(C(F)(F)F)c3)CC2)cc1,inactive
16,CN1CC[C@@]2(C)c3cc(O)ccc3N(C)C12 (stereo partly drawn),inactive
17,NC(N)=NOCC[C@H](N)C(=O)O,inactive

row,SMILES,Potency
1,COC(=O)N1CCN(C(=O)Cc2ccc(Cl)c(Cl)c2)C(CN2CCCC2)C1 (stereo not drawn),inactive
2,CC(C)[C@@]1(NC(=O)[C@@H]2C[C@@H]3c4cccc5[nH]cc(c45)C[C@H]3N(C)C2)O[C@@]2(O)[C@@H]3CCCN3C(=O)[C@H](Cc3ccccc3)N2C1=O,inactive
3,NC(C(=O)O)c1cc(=O)[nH]o1 (stereo not drawn),inactive
4,CO[C@H]1CC=C2CCN3CCC4=C(CC(=O)OC4)[C@]23C1,inactive
5,c1ccc2c(N3CCNCC3)cccc2c1,inactive
6,COc1ccc2[nH]c3c(c2c1)CCNC3,inactive
7,NC(=O)CI,inactive
8,Cc1[nH]c2ccc(O)cc2c1CCN,inactive
9,CNc1ccc2oc(C[C@H]3O[C@@]4(CC[C@H]3C)O[C@H]([C@H](C)C(=O)c3ccc[nH]3)[C@H](C)C[C@H]4C)nc2c1C(=O)O,inactive
10,CN1CCC(c2c[nH]c3ccc(O)cc23)CC1,inactive
11,C=CCN1CC[C@]23c4c5ccc(O)c4O[C@@H]2/C(=N/N=C2\CC[C@@]4(O)C6Cc7ccc(O)c8c7[C@@]4(CCN6CC=C)[C@@H]2O8)CC[C@@]3(O)C1C5,inactive
12,NC(CCCCCP(=O)(O)O)C(=O)O (stereo not drawn),inactive
13,NC(=O)COc1c(F)cc(SCCNS(=O)(=O)c2ccccc2)cc1F,inactive
14,C=CCN(C1=NCCN1)c1c(Cl)cccc1Cl,inactive
15,CC(=O)OCC1=C(C(=O)O)N2C(=O)[C@@H](NC(=O)CCC[C@@H](N)C(=O)O)[C@H]2SC1,inactive
16,CCCN(CCC)C1Cc2cc(OC)c(OC)cc2C1,inactive
17,CC(N)Cc1c[nH]c2ccc(O)cc12 (stereo not drawn),inactive
